Inconclusive results are not listed. Active and inactive are the calls of the source. Rule for the calls: active = hit-call score of the fitted dose curve at least 0.9, where 1 is the maximum; inconclusive = response in the unintended direction; inactive = score below 0.9.

The test system of the test is SRY-box transcription factor 17 (SOX17) Protein Expression, SOX17 (gene 64321). Kind of test: CCTE_Deisenroth_DEVTOX-GLR_Ecto_SOX17: CCTE's DevTox GLR-Ecto Assay Evaluation of SRY-box transcription factor 17 (SOX17) Protein Expression, Deisenroth Lab. As for the experimental part:
CCTE_Deisenroth_DEVTOX-GLR_Ecto assay is a cell-based, multiplex-readout assay that uses RUES2-GLR, a human pluripotent cell line, with measurements taken at 48 hours after chemical dosing in a 384-well microplateCCTE_Deisenroth_DEVTOX-GLR_Ecto_SOX17 is 1 of 4 assay components calculated from the CCTE_Deisenroth_DEVTOX-GLR_Ecto assay and it measures an the percentage of cells in an endoderm state. Using a type of inducible fluorescent protein reporter, gain-of-signal activity can be used to understand changes in gene expression with fluorescent microscopy. The percentage of SOX17+ cells are determined by calculating the number of SOX17+ cells divided by the cell count. To generalize the intended target to other relatable targets, this assay component is annotated to the transcription factor intended target family, where the subfamily is SRY-related HMG-box.Data from the assay component CCTE_Deisenroth_DEVTOX-GLR_Ecto_SOX17 was analyzed as 1 assay endpoint. The endpoint is the percent SOX17+ cell population minus the 0.2% DMSO control in the CCTE_Deisenroth_DEVTOX-GLR_Ecto assay. This assay endpoint can be referred to as a secondary readout since this assay has produced multiple assay endpoints where this one serves as a measure of endoderm differentiation.
All assay protocols are aligned to the DevTox GLR-Endo assay workflow. Cells are seeded into 384-well microplates for 24 hours prior to initiating differentiation in defined media for a total duration of 48 hours. A total of two chemical exposures are administered in 24-hour intervals during the 48-hour differentiation period. At the assay termination point, cells are fixed and stained with a fluorescent dye demarcating the nucleus. High-content imaging is used to acquire brightfield and fluorescent channel images across 5 fields per well. Cell identification and mean biomarker fluorescence intensities are calculated with image analysis software to determine the total cell counts for viability assessment and the biomarker expression frequency for each lineage-dependent assay. A typical experimental design tests a 10-point concentration series (1 nM - 200 uM) for 28 compounds in single technical replicate. Assay plate controls include non-differentiated pluripotent cells (baseline control), lineage-specific differentiated cells (differentiation control), and DMSO solvent exposed differentiated cells (solvent control). Experiments typically comprise a minimum of four experimental replicates (n=4).
Turning to `O=C1NC(=O)C(c2ccccc2)(c2ccccc2)N1`, the result was inactive. The same measure, in the same setting: under `O=C1CCC(N2C(=O)c3ccccc3C2=O)C(=O)N1` (configuration not stated) stands “inactive”. In the case of `CCN(CC)CCNC(=O)c1c(C)[nH]c(/C=C2\C(=O)Nc3ccc(F)cc32)c1C`, the AC50 – broadly, the concentration giving half of the maximal activity seen – was 1.14 µM (active).

Take `CS(=O)(=O)OCCCCOS(C)(=O)=O`: the half-maximal activity concentration (AC50) is 100 µM (active). Take `CN(Cc1cnc2nc(N)nc(N)c2n1)c1ccc(C(=O)N[C@@H](CCC(=O)O)C(=O)O)cc1`: the compound was called inactive.

On to `CC(C)(c1ccc(O)cc1)c1ccc(O)cc1`, for which the compound was called inactive. Consider `O=C1NS(=O)(=O)c2ccccc21`, for which the call was inactive.

Take `CCCC(CCC)C(=O)O`: the compound was classed as inactive. For `CC/C(=C(/CC)c1ccc(O)cc1)c1ccc(O)cc1`, the compound was classed as inactive. Turning to `O=c1[nH]cc(F)c(=O)[nH]1`, the AC50 is 32 µM (active).

Take `CC1=C(/C=C/C(C)=C/C=C/C(C)=C\C(=O)O)C(C)(C)CCC1`: the concentration at half-maximal activity (AC50) was 183 µM (active).

With `CC1=C(/C=C/C(C)=C/C=C/C(C)=C/C(=O)O)C(C)(C)CCC1`, the AC50 was 171 µM (active).

For the origin of these results see PubChem BioAssay AID2284423 (EPA ToxCast).
